Screens (PubChem)
TDP1 inh: qHTS Assay for Inhibitors of Tyrosyl-DNA Phosphodiesterase (TDP1); recombinant TDP1, AlphaScreen DNA substrate cleavage; Potency, µM (doses to about 130 µM), for the others: top-dose activity change, negative = inhibition, usual class: inhibitors; 0.28% of 350,000 active; AID 485290, 2010; also: % is scaled to controls: 0 for no effect and ±100 for the full control effect; nearly all actives have a fitted effect of over 40% in size
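Enzyme-compound mixtures sat 15 min at room temperature, followed by a 5 min reaction with 15 nM final substrate and 10 min with AlphaScreen beads. Recombinant human Tdp1 was used at 1 nM final.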
G9a block: qHTS Assay for Inhibitors of Histone Lysine Methyltransferase G9a; G9a H3K9 monomethylation, AlphaScreen, 2 h; 8.8% of 350,000 active; Histone-lysine N-methyltransferase EHMT2 (Homo sapiens), Q96KQ7; AID 504332, 2011; Potency, µM (series often up to 102 µM), inactives show top-dose activity, negative = inhibition, most hits filed as inhibitors; also: % is scaled to controls: 0 for no effect and ±100 for the full control effect; nearly all actives have a fitted effect of over 75% in size
Target sequence (Q96KQ7 913-1193 limits assumed): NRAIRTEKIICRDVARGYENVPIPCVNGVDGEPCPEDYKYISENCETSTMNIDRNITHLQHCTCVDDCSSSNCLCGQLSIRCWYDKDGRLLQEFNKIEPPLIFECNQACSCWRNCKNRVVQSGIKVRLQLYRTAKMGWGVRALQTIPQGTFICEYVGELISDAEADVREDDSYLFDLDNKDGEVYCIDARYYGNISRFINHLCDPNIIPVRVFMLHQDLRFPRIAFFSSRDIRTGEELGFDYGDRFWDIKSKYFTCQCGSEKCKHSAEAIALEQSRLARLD
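AlphaScreen detection with an anti-monomethyl H3K9 antibody quantified product after a 2 h room-temperature reaction containing 500 nM biotinylated H3K9 peptide, 20 µM SAM and 20 nM enzyme, which had been preincubated 15 min with compound.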
HP1b binding inh: HTS for Inhibitors of HP1-beta Chromodomain Interactions with Methylated Histone Tails; AlphaScreen HP1-beta / biotin-H3K9me3 peptide binding; Chromobox protein homolog 1 (Homo sapiens), P83916; AID 540317, 2011; 0.56% of 390,000 active; Potency, µM (series often up to 114 µM), inactives show top-dose activity change, negative = inhibition, most hits filed as inhibitors; also: nearly all actives have a fitted effect of over 70% in size
Target sequence (P83916 whole entry, looked up): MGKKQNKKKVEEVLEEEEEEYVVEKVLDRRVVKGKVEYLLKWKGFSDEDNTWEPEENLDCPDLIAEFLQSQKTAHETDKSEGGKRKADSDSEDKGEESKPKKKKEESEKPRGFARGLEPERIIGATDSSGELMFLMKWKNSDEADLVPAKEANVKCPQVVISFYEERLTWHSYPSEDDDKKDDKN
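AlphaScreen: HP1-beta (50 nM) preformed 30 min with biotin-H3(1-18)K9me3 peptide (50 nM) in PBS pH 7.4, 0.01% Tween-20. Compound added for 30 min at RT, then streptavidin donor/nickel chelate acceptor beads (10 ug/mL) for 30 min.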
JMJD2A Tudor: qHTS Assay for Inhibitors of JMJD2A-Tudor Domain; Lysine-specific demethylase 4A (Homo sapiens), O75164; Potency, µM (highest dose often 114 µM), inactives show at the highest dose activity change, negative = inhibition, hits mostly inhibitors; 4.4% of 390,000 active; AlphaScreen JMJD2A-Tudor / H3K4me3 peptide binding; AID 504339, 2011; also: % is scaled to controls: 0 for no effect and ±100 for the full control effect; nearly all actives have a fitted effect of over 50% in size
Sfp PPTase inh: qHTS Assay for Inhibitors of Bacillus subtilis Sfp phosphopantetheinyl transferase (PPTase) | 4'-phosphopantetheinyl transferase ffp (Bacillus subtilis), Q9F4F7 | Biochemical Sfp PPTase activity, qHTS | Potency, µM, without a hit: largest response in the series, negative = inhibition, most hits filed as inhibitors | 3.5% of 310,000 active | AID 1490, 2009;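 also: the enzyme is Sfp with the accession as filed and its product quenches rhodamine fluorescence; 0% = enzyme reaction without inhibitor and -100% = no enzyme wells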
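Buffer: 50 mM Hepes-Na pH 7.6, 10 mM MgCl2, 0.01% Nonidet P-40, 0.01% BSA. Enzyme 15 nM, pre-exposed to compound 15 min; substrates then added and fluorescence change tracked over 30 min.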
BAZ2B inh: qHTS Assay for Inhibitors of BAZ2B. AlphaScreen BAZ2B-H3K14Ac peptide displacement. AID 504333, 2011. Potency, µM (titrated, usually from 114 µM), for the others: top-dose activity change, negative = inhibition, actives largely listed as inhibitors. Bromodomain adjacent to zinc finger domain protein 2B (Homo sapiens), Q9UIF8. 4.4% of 360,000 active; also: % is scaled to controls: 0 for no effect and ±100 for the full control effect; nearly all actives have a fitted effect of over 60% in size
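AlphaScreen luminescence quantifies BAZ2B engagement of H3K14Ac peptide; the protein and biotinylated peptide are both at 50 nM final, buffer PBS pH 7.4 with 0.01% Tween-20, all steps at room temperature.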
Active calls of the source: *; ? = inconclusive; · = no result given; ! = a repeat was not active; [ ] = remark or other dose. The list is not random: actives were taken first. Their share in the collection is about 12%. Calls follow the shape of the dose curve; as a rule, active = well fitted curve in the direction sought with a large enough effect; inconclusive = small, poorly fitted or top-dose-only effect, or another doubt; inactive = no such curve, though single readings can be large; an effect the other way counts as inactive or inconclusive. Potency is read from the fitted curve at half-maximal effect.

SMILES	TDP1 inh	G9a block	HP1b binding inh	JMJD2A Tudor	Sfp PPTase inh	BAZ2B inh
C[C@H](N)Cc1ccccc1	·	-36%[12.7 µM]	·	·	7%	·
CN1CCc2c(c(N3CCCCC3)nc3n[nH]c(N)c23)C1	3%	19%[12.7 µM]	19%	-8%	7%	9%
CCOC(=O)c1ccccc1C(=O)OCC	-2%	18%[59 µM]	55%	-6%	7%	·
CCOc1ccccc1CNCCc1ccc2c(c1)OCO2	5%	13%	21%	-11%	14%	3%
O=C(Cl)OCc1ccccc1	9%	·	·	·	·	·
CCCN1CCC[C@@H]2Cc3n[nH]cc3C[C@H]21	8%[56.1 µM]	22%[12.7 µM]	·	·	·	·
CN1C(=O)NC(=O)/C(=C/c2ccc([N+](=O)[O-])s2)C1=O	-9%	7.1µM*	?	?	11µM*	50µM*
CCN(CC)C(=O)c1ccc2c(c1)C1C=CCC1C(C(=O)O)N2 (stereo unspecified)	·	1.6µM*	28µM*	11µM*	11µM*	25µM*
C=CCn1cc(C=C2C(=O)N(C)C(=O)N(C)C2=O)c2ccccc21	·	-3%	43%	-11%	-5%	5%
c1ccc(C2CO2)cc1 (stereo unspecified)	11%	·	·	·	·	·
CN1CCc2cc(O)c(O)cc2C1Cc1ccc(O)c(O)c1 (stereo unspecified)	4%	·	·	·	?	·
COC1=CC(=O)O[C@@H](/C=C/c2ccc3c(c2)OCO3)C1	-8%	·	·	·	·	·
O=c1c2ccccc2nc(CSc2ncnc3nc[nH]c23)n1-c1ccccc1	5%	?	-32%	32µM*	50µM*	10%
O=C1NC(=O)N(CCNc2ncc(C(F)(F)F)cc2Cl)C(=O)C1Cc1ccc(Cl)cc1 (stereo unspecified)	0%	50µM*	20%	-8%	?	-15%
OCCCBr	3%	·	·	·	·	·
O=C(c1ccncc1)N1CCC[C@@]2(CCN(Cc3nccs3)C2)C1	·	-2%[12.7 µM]	·	·	21%	·
O=C(N=Nc1c(O)[nH]c(=O)[nH]c1=O)C1COc2ccccc2O1 (stereo unspecified)	-10%	45µM*	29%	-3%	?	-5%
COc1ccccc1C(=O)Nc1ccc2c(c1)CC1(C(=O)N(C)C(=O)N(C)C1=O)C1CCCN21 (stereo unspecified)	5%	32µM*	8%[57 µM]	-31%	-5%	-20%
COC(=O)[C@@]1(O)C[C@@H]2O[C@@]1(C)n1c3ccccc3c3c4c(c5c6ccccc6n2c5c31)C(=O)NC4	3%	·	·	·	-3%	·
Cc1cc(/C=C2\C(=O)NC(=O)N(c3ccccc3)C2=O)c(C)n1-c1ccc(C(=O)O)c(Cl)c1	·	45µM*	5%	-26%	-21%	?
O=c1[nH]c(=S)[nH]c(O)c1N=Nc1ccc2c(c1)OCCO2	-5%	?	24%	-9%	?	-27%
Cn1cc(C(=O)N2CCCCC2)c2ccccc21	5%	37%	12%	-4%	25%	-5%
CC(C)C[C@H](NC(=O)[C@H](Cc1ccccc1)NC(=O)CNC(=O)[C@@H](COC(C)(C)C)NC(=O)[C@@H](N)Cc1ccc(O)cc1)C(=O)N[C@H](C(=O)O)[C@@H](C)OC(C)(C)C	11%	·	·	·	15%	·
NC(=O)c1sc2nc3c(c(-c4cccs4)c2c1N)CCCC3	·	22µM*	·	·	-17%	-26%
Cn1cc2c([N+](=O)[O-])cc([N+](=O)[O-])cc2n1	-4%	79µM*	·	·	4%	?
SMILES	TDP1 inh	G9a block	HP1b binding inh	JMJD2A Tudor	Sfp PPTase inh	BAZ2B inh
O=C(CNC(=O)OCc1ccccc1)Nc1ccc(Br)cc1C(=O)c1ccccc1Cl	4%	10%	7%	-4%	28µM*	10%
CCC(C)c1ccc(N2C(=O)NC(=O)/C(=C/c3cccn3CCOc3ccc(C)cc3)C2=O)cc1 (stereo unspecified)	3%	27%[59 µM]	23%	-25%	12%	-9%
CN(C)C1C(=O)C(C(N)=O)=C(O)C2(O)C(=O)C3=C(O)c4c(O)cccc4C(C)(O)C3CC12 (stereo unspecified)	·	?	-12%	40µM*	-1%	13µM*
O=S(=O)(Oc1ccc(Cl)cc1)c1ccccc1	?	·	·	·	3%	·
Clc1ccc(C2CC3CCC2N3)cn1 (stereo unspecified)	?	41%[59 µM]	·	·	-11%	·
ClCc1ccccc1	10%	·	·	·	·	·
COC(=O)c1ccccc1N	13%	·	·	·	·	·
O=C(O)CF	3%	·	·	·	33%	·
O=C1NC(=O)C(=Cc2csc3ccccc23)C(=O)N1	·	8.9µM*	8%	-11%	18µM*	?
COC(=O)C(C)NC(=S)N1CC2C[C@@H](C1)Cn1c2cccc1=O (stereo partly specified)	·	3%	10%	-12%	18%	0%
CC(C)C(=O)Nc1ccc([N+](=O)[O-])c(C(F)(F)F)c1	-3%[56.1 µM]	2.5µM*!	34%	-12%	13%	-11%
c1cnc(N2CCNCC2)nc1	2%	18µM*	43%	?	-30%	?
C/C(=N\NC(N)=O)c1c(O)n(C)c(=O)n(C)c1=O	-3%	?	28%	40µM*	56µM*	·
Cc1cc(SCc2sc(-c3ccc(C(F)(F)F)c(F)c3)nc2C)ccc1OCC(=O)O	10%	·	·	·	-21%	·
CCC(C)N=Cc1c(O)n(-c2ccccc2)c(=O)[nH]c1=O (stereo unspecified)	2%	10µM*	-24%	-23%	-29%	6%
Brc1ccccc1CNCCc1ccc2c(c1)OCO2	·	·	?	3.2µM*	-22%	?
